# From PubChem BioAssay AID1159580 (chemical genetic matrix, 2015)
# Among all 5,500 compounds or so, about 2,000 (36%) were called active. Inconclusive results (about 18%) are left out. This is one part of the list. A number with no mark means an inactive call. Cut-off read from the data, not from the text of the source: active = normalized growth mostly below about 0.91 (no sharp cut-off); inconclusive = no clear call, values can overlap the other calls; inactive = mostly above about 0.92.
# Assay: chemical genetic growth profiling, strain panel (AID 1159580);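 note: tested at 20 µM; growth read once vehicle control cultures reached saturation at 30 °C; 1 = growth at the plate median or of vehicle wells; lower values mean less growth of the strain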
# Conditions: S. cerevisiae deletion strains, growth OD
# [1] = locus YAR019C, strain CDC15, hits give low values
# [2] = locus YBL105C, strain PKC1, hits give low values
# [3] = locus YBR135W, strain CKS1, hits give low values
# [4] = locus YBR136W, strain MEC1, hits give low values
# [5] = locus YBR160W, strain CDC28, hits give low values
# [6] = locus YDL017W, strain CDC7, hits give low values
# [7] = locus YDL028C, strain MPS1, hits give low values
# [8] = locus YDL101C, strain DUN1, hits give low values
# [9] = locus YDL108W, strain KIN28, hits give low values
# [10] = locus YDL132W, strain cdc53, hits give low values
# [11] = locus YDL214C, strain PRR2, hits give low values
# [12] = locus YDR052C, strain DBF4, hits give low values
# [13] = locus YDR054C, strain cdc34, hits give low values
# [14] = locus YDR226W, strain ADK1, hits give low values
# [15] = locus YDR477W, strain SNF1, hits give low values
# [16] = locus YER123W, strain YCK3, hits give low values
# [17] = locus YER133W, strain GLC7, hits give low values
# [18] = locus YFL009W, strain cdc4, hits give low values
# [19] = locus YFL029C, strain CAK1, hits give low values
# [20] = locus YFR003C, strain YPI1, hits give low values
# [21] = locus YFR019W, strain FAB1, hits give low values
# [22] = locus YFR028C, strain CDC14, hits give low values
# [23] = locus YGR040W, strain KSS1, hits give low values
# [24] = locus YGR052W, strain FMP48, hits give low values
# [25] = locus YGR092W, strain DBF2, hits give low values
# [26] = locus YHR030C, strain SLT2, hits give low values
# [27] = locus YHR079C, strain IRE1, hits give low values
# [28] = locus YHR082C, strain KSP1, hits give low values
# [29] = locus YHR205W, strain SCH9, hits give low values
# [30] = locus YIL147C, strain SLN1, hits give low values
# [31] = locus YJL095W, strain BCK1, hits give low values
# [32] = locus YJL128C, strain PBS2, hits give low values
# [33] = locus YJL157C, strain FAR1, hits give low values
# [34] = locus YJR016C, strain ILV3, hits give low values
# [35] = locus YJR066W, strain TOR1 (second series), hits give low values
# [36] = locus YJR066W, strain TOR1, hits give low values
# [37] = locus YKL048C, strain ELM1, hits give low values
# [38] = locus YKL067W, strain YNK1, hits give low values
# [39] = locus YKL101W, strain HSL1, hits give low values
# [40] = locus YKL193C, strain SDS22, hits give low values
# [41] = locus YKL203C, strain TOR2, hits give low values
# [42] = locus YLR113W, strain HOG1, hits give low values
# [43] = locus YLR133W, strain CKI1, hits give low values
# [44] = locus YLR403W, strain SFP1, hits give low values
# [45] = locus YML070W, strain DAK1, hits give low values
# [46] = locus YMR001C, strain CDC5, hits give low values
# [47] = locus YMR205C, strain PFK2 (second series), hits give low values
# [48] = locus YMR277W, strain FCP1, hits give low values
# [49] = locus YNL006W, strain LST8, hits give low values
# [50] = locus YNL020C, strain ARK1, hits give low values
# [51] = locus YNL161W, strain CBK1, hits give low values
# [52] = locus YNL183C, strain NPR1, hits give low values
# [53] = locus YNL207W, strain RIO2, hits give low values
# [54] = locus YNL222W, strain SSU72, hits give low values
# [55] = locus YNL307C, strain MCK1 (second series), hits give low values
# [56] = locus YOL078W, strain AVO1, hits give low values
# [57] = locus YOL136C, strain PFK27, hits give low values
# [58] = locus YOR061W, strain CKA2, hits give low values
# [59] = locus YOR119C, strain RIO1, hits give low values
# [60] = locus YOR231W, strain MKK1, hits give low values
# [61] = locus YOR329C, strain SCD5, hits give low values
# [62] = locus YPL031C, strain PHO85, hits give low values
# [63] = locus YPL153C, strain RAD53, hits give low values
# [64] = locus YPL204W, strain HRR25, hits give low values
# [65] = locus YPL209C, strain IPL1, hits give low values
# [66] = locus YPL256C, strain CLN2, hits give low values
# [67] = locus YPR025C, strain CCL1, hits give low values
# [68] = locus YPR106W, strain ISR1, hits give low values
# [69] = locus YPR111W, strain DBF20, hits give low values
# [70] = strain NNK1, hits give low values
# [71] = strain TSCII, hits give low values
compound,measurement,setting,value
Cc1cc(/C(N)=N\OC(=O)C(C)(C)C)cc(/C(N)=N\OC(=O)C(C)(C)C)c1,normalized growth,[1],0.977
same,normalized growth,[2],0.985
same,normalized growth,[3],0.992
same,normalized growth,[4],0.969
same,normalized growth,[5],0.98
same,normalized growth,[6],0.989
same,normalized growth,[7],0.949
same,normalized growth,[8],0.985
same,normalized growth,[9],0.983
same,normalized growth,[10],0.987
same,normalized growth,[11],0.968
same,normalized growth,[12],0.996
same,normalized growth,[13],0.985
same,normalized growth,[14],0.979
same,normalized growth,[15],0.991
same,normalized growth,[16],0.974
same,normalized growth,[17],0.977
same,normalized growth,[18],0.982
same,normalized growth,[19],0.986
same,normalized growth,[20],0.989
same,normalized growth,[21],0.979
same,normalized growth,[22],0.983
same,normalized growth,[23],0.979
same,normalized growth,[24],1.02
same,normalized growth,[25],1.02
same,normalized growth,[26],0.904
same,normalized growth,[27],1.02
same,normalized growth,[28],1.06
same,normalized growth,[29],0.974
same,normalized growth,[30],0.964
same,normalized growth,[31],0.992
same,normalized growth,[32],0.937
same,normalized growth,[33],1
same,normalized growth,[34],0.993
same,normalized growth,[35],0.962
same,normalized growth,[36],1
same,normalized growth,[37],0.987
same,normalized growth,[38],0.953
same,normalized growth,[39],0.954
same,normalized growth,[40],0.983
same,normalized growth,[41],1.08
same,normalized growth,[42],0.858 (active)
same,normalized growth,[43],1
same,normalized growth,[44],0.997
same,normalized growth,[45],0.966
same,normalized growth,[46],0.969
same,normalized growth,[47],0.991
same,normalized growth,[48],0.972
same,normalized growth,[49],0.984
same,normalized growth,[50],0.989
same,normalized growth,[51],0.988
same,normalized growth,[52],1.03
same,normalized growth,[53],0.989
same,normalized growth,[54],0.979
same,normalized growth,[55],0.947
same,normalized growth,[56],0.992
same,normalized growth,[57],0.962
same,normalized growth,[58],1
same,normalized growth,[59],1.03
same,normalized growth,[60],1
same,normalized growth,[61],0.99
same,normalized growth,[62],0.997
same,normalized growth,[63],0.965
same,normalized growth,[64],0.969
same,normalized growth,[65],0.991
same,normalized growth,[66],0.922
same,normalized growth,[67],0.989
same,normalized growth,[68],0.978
same,normalized growth,[69],0.954
same,normalized growth,[70],0.982
same,normalized growth,[71],0.967
Cn1ncc(C(=O)O/N=C(/N)c2cc(C(F)(F)F)cc(C(F)(F)F)c2)c1-n1cccc1,normalized growth,"locus YAL013W, strain DEP1, hits give low values",1.02
same,normalized growth,"locus YBR229C, strain ROT2, hits give low values",1.01
same,normalized growth,[8],1.01
same,normalized growth,"locus YDL134C, strain PPH21, hits give low values",1.02
same,normalized growth,"locus YDR150W, strain NUM1, hits give low values",0.963
same,normalized growth,"locus YEL061C, strain CIN8, hits give low values",0.999
same,normalized growth,"locus YGR078C, strain PAC10, hits give low values",1
same,normalized growth,[26],0.972
same,normalized growth,"locus YHR087W, strain rtc3, hits give low values",0.996
same,normalized growth,"locus YJR043C, strain POL32, hits give low values",0.999
same,normalized growth,"locus YJR075W, strain HOC1, hits give low values",0.972
same,normalized growth,"locus YKL190W, strain CNB1, hits give low values",1.01
same,normalized growth,"locus YLR039C, strain RIC1, hits give low values",0.958
same,normalized growth,"locus YLR058C, strain SHM2 (second series), hits give low values",1
same,normalized growth,"locus YLR085C, strain ARP6, hits give low values",0.984
same,normalized growth,"locus YLR262C, strain YPT6, hits give low values",1.03
same,normalized growth,"locus YML094W, strain GIM5, hits give low values",0.988
same,normalized growth,"locus YMR219W, strain ESC1, hits give low values",1
same,normalized growth,"locus YMR263W, strain SAP30, hits give low values",0.934
same,normalized growth,"locus YMR307W, strain GAS1, hits give low values",1.03
same,normalized growth,"locus YNL153C, strain GIM3, hits give low values",0.996
same,normalized growth,"locus YNL298W, strain CLA4 (second series), hits give low values",1.02
same,normalized growth,"locus YNL322C, strain KRE1, hits give low values",0.991
same,normalized growth,"locus YNR030W, strain Alg12, hits give low values",1.02
same,normalized growth,"locus YOL006C, strain TOP1, hits give low values",0.98
same,normalized growth,"locus YPL055C, strain LGE1, hits give low values",0.88
same,normalized growth,"locus YPL241C, strain CIN2, hits give low values",0.935
same,normalized growth,"locus YPR135W, strain CTF4, hits give low values",0.961
COc1c(Br)csc1C(=O)O/N=C(/N)c1cc(C(F)(F)F)cc(C(F)(F)F)c1,normalized growth,[1],0.994
same,normalized growth,[2],0.981
same,normalized growth,[3],0.99
same,normalized growth,[4],0.988
same,normalized growth,[5],0.979
same,normalized growth,[6],0.985
same,normalized growth,[7],0.988
same,normalized growth,[8],0.954
same,normalized growth,[9],0.987
same,normalized growth,[10],0.989
same,normalized growth,[11],1.05
same,normalized growth,[12],0.99
same,normalized growth,[13],0.989
same,normalized growth,[14],0.986
same,normalized growth,[15],1.05
same,normalized growth,[16],0.999
same,normalized growth,[17],1.03
same,normalized growth,[18],0.995
same,normalized growth,[19],0.96
same,normalized growth,[20],0.988
same,normalized growth,[21],1
same,normalized growth,[22],0.987
same,normalized growth,[23],1.06
same,normalized growth,[24],1.1
same,normalized growth,[25],1
same,normalized growth,[26],1.1
same,normalized growth,[27],1.07
same,normalized growth,[28],1.14
same,normalized growth,[29],1.03
same,normalized growth,[30],0.993
same,normalized growth,[31],1.09
same,normalized growth,[32],0.956
same,normalized growth,[33],1.01
same,normalized growth,[34],0.979
same,normalized growth,[35],0.99
same,normalized growth,[36],1.15
same,normalized growth,[37],1.01
same,normalized growth,[38],1.01
same,normalized growth,[39],1.05
same,normalized growth,[40],0.987
same,normalized growth,[41],1.14
same,normalized growth,[42],1.02
same,normalized growth,[43],1.03
same,normalized growth,[44],1.05
same,normalized growth,[45],1.04
same,normalized growth,[46],0.989
same,normalized growth,[47],0.999
same,normalized growth,[48],0.99
same,normalized growth,[49],0.995
same,normalized growth,[50],1.03
same,normalized growth,[51],0.982
same,normalized growth,[52],1.03
same,normalized growth,[53],0.989
same,normalized growth,[54],0.985
same,normalized growth,[55],1.05
same,normalized growth,[56],0.986
same,normalized growth,[57],1.03
same,normalized growth,[58],0.97
same,normalized growth,[59],1.13
same,normalized growth,[60],1.03
same,normalized growth,[61],0.995
same,normalized growth,[62],1.06
same,normalized growth,[63],1.04
same,normalized growth,[64],1.07
same,normalized growth,[65],0.985
same,normalized growth,[66],1.01
same,normalized growth,[67],0.987
same,normalized growth,[68],0.967
same,normalized growth,[69],0.964
same,normalized growth,[70],1
same,normalized growth,[71],0.993
